Source: PubChem
Pf growth 48h – Primary qHTS for delayed death inhibitors of the malarial parasite plastid, 48 hour incubation; 310,000 tested, 5.9% active; Potency, µM (top dose mostly 28.7 µM), without a hit: at the highest dose activity change, negative = inhibition, actives largely listed as inhibitors; P. falciparum luciferase growth in erythrocytes, 48 h; AID 504832, 2011; further: potency means the concentration at half of the fitted maximal effect
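A one-generation exposure of luciferase-tagged malaria parasites in RPMI 1640/Albumax erythrocyte culture, 37 C and 5% CO2. Inhibition is inferred from decreased luminescence after adding detection reagent.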
FBPA Giardia inh – qHTS Assay for Inhibitors of Fructose-1,6-bisphosphate Aldolase from Giardia Lamblia | 290,000 tested, 0.71% active | A8B2U2 | purified Giardia FBPA | Potency, µM (highest dose often 59.6 µM), inactives show top-dose activity, negative = inhibition, most hits filed as inhibitors | AID 2451, 2010; further: potency means the concentration at half of the fitted maximal effect; nearly all actives have a fitted effect of over 55% in size
Target sequence (A8B2U2 whole entry, looked up): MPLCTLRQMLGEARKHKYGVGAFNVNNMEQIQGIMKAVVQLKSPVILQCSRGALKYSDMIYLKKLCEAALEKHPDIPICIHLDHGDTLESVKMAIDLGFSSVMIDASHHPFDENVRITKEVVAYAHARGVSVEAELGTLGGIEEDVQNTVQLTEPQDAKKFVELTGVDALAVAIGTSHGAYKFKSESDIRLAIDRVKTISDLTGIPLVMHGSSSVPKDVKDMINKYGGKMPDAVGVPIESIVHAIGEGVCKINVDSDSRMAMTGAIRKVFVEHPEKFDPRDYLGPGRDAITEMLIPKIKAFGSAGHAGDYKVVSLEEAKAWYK
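Giardia FBPA (40 nM reagent) was preincubated 10 min at RT with compound (up to 57.5 uM final), then substrate plus GAPDH/TPI/NAD/arsenate coupling system with diaphorase/resazurin was added; resorufin fluorescence (525/598 nm) was read after 20 min.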
HCMV inh – qHTS Assay for inhibitors of the human cytomegalovirus (HCMV); HFF cells, HCMV-luciferase reporter, 72 h; hits give low values; activity change, negative = inhibition, % at 57.5 µM; 410,000 tested, 4.5% active; AID 1259415, 2018; in the data active means activity change below about -60%; inconclusive means no clear call, values can overlap the other calls; inactive means above about -39%
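Screen run at 2 compound doses on HFFs infected with reporter HCMV, MOI 1 PFU/cell. Luciferase activity from cell lysates at 72 h post infection gave inhibition relative to buffer-only and Salinomycin wells.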
Pf growth 96h – Primary qHTS for delayed death inhibitors of the malarial parasite plastid, 96 hour incubation | P. falciparum luciferase reporter growth, 96 h | Potency, µM (highest dose often 28.7 µM), for the others: at the highest dose activity change, negative = inhibition, actives largely listed as inhibitors | 320,000 tested, 6.9% active | AID 504834, 2011; further: potency means the concentration at half of the fitted maximal effect
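Plates of compound plus infected erythrocytes (2% hematocrit, 0.05% parasitemia final) incubate 96 hours, 37 C, 5% CO2. Detection reagent added; reduced luminescence from the parasites' luciferase reporter flags inhibition.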
Sm TGR block – qHTS Assay for the Inhibitors of Schistosoma Mansoni Peroxiredoxins. 360,000 tested, 3% active. purified TGR, DTNB reduction, TNB absorbance 405 nm. Potency, µM (titrated, usually from 114 µM), for inactives: at the highest dose activity change, negative = inhibition, most hits filed as inhibitors. Schistosoma mansoni thioredoxin glutathione reductase (TGR), Q962Y6; further: potency means the concentration at half of the fitted maximal effect; nearly all actives have a fitted effect of over 60% in size
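TGR 20 nM + NADPH 100 uM (dispensed conc.), cpd preinc 15 min RT; start with NADPH (500 uM addition) then DTNB (15 mM addition). Kinetic TNB absorbance, 405 nm filter. Four-parameter Hill fit across titration.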
The depositor's hits bear a star; i = inactive; ? = inconclusive; . = no result given; [ ] = remark or other dose. Hits are enriched below; roughly 14% of the tested compounds scored in any of these assays. Unless noted, the call rests on the fitted dose curve; in most records, active means well fitted curve in the direction sought with a large enough effect; inconclusive means small, poorly fitted or top-dose-only effect, or another doubt; inactive means no such curve, though single readings can be large; an effect the other way counts as inactive or inconclusive. On the % scale 0 is the no-effect control and ±100 the full control effect.

SMILES | Pf growth 48h | FBPA Giardia inh | HCMV inh | Pf growth 96h | Sm TGR block
O=S(=O)(c1ccc(NC(=S)NC23CC4CC(CC(C4)C2)C3)cc1)N1CCCCC1 | . | . | -90* | . | .
COCCCNCC(O)COc1ccccc1F (centres undefined) | 16% | ? | -11 | -35% | -13%
CCOC(=O)c1c(C)[nH]c(CCC(=O)NCc2ccc(N(C)C)cc2)c1C | . | . | 46 | . | -1%
O=C(NCCCNCc1ccccc1)/C(=N\O)c1ccccc1 | 18% | 6% | -14 | -3% | ?
Cc1ccc(C(=O)Nc2nc(C)c(C(=O)N(C)C)s2)o1 | -3% | -9% | 85 | 11% | -1%
Cc1cccc(OC(C)C(=O)Nc2cc(Cl)ccc2-n2cncn2)c1 (centres undefined) | 4.1µM* | . | 0 | ? | 1%
COC(=O)C12CCC(C)(c3nc4ccccc4nc31)C2(C)C (centres undefined) | -8% | -2% | -30 | 2% | .
CSc1ccccc1C(=O)NC1CCCc2ccccc21 (centres undefined) | -13% | 2% | -24 | ? | 4%
COc1cc(C(=O)N2CCCN(C)CC2)cc(OC)c1C | 1% | -1% | 54 | 0% | 0%
CCOc1cccc2cc(C(=O)NCc3ccc(C)cc3)c(=N)oc12 | -1% | -8% | 5 | -18% | -6%
COc1cc(CNCCSc2nnnn2C)ccc1OCc1ccc(F)cc1 | . | . | -77* | . | 18%
O=C(c1ccoc1)N1CCC2(CC1)Oc1ccc(Cl)cc1C(=O)C21CC(c2ccccc2)=NO1 (centres undefined) | 15µM* | 1% | 8 | ? | -18%
COc1ccccc1-c1cc(C(F)(F)F)nc(S(=O)(=O)CCCC(=O)Nc2cc(Br)ccc2O)n1 | . | . | 55 | . | -15%
COc1ccc(-c2nc3oc4cc(OC)ccc4c(=O)c3c(=O)n2Cc2ccco2)cc1 | ? | 3% | -15 | -3%[5.75 µM] | 20µM*
COC(=O)C1=C(C)NC(C)=C(C(=O)OC)C1c1ccc(C)o1 | -8% | 7% | 144 | 10% | -12%
COc1ccc(C(CNC(=O)COc2ccc(C)cc2)N2CCCCC2)cc1 (centres undefined) | . | . | -10 | . | -3%
O=C(Nc1ccc(Br)cc1)c1ccc(F)c(S(=O)(=O)N2CCc3ccccc32)c1 | . | . | -92* | . | 3%
CC(C)C(NC(=O)c1ccc(C(C)(C)C)cc1)C(=O)Nc1ccc(N2CCOCC2)cc1 (centres undefined) | 13µM* | . | -6 | ? | 6%
COC(=O)/C=C1/S/C(=N/NC(=O)c2ccccc2OC)NC1=O | ? | . | 42 | 12µM* | ?
COc1cc(OC)c(NC(=O)c2sc3ncn(CC(=O)N4CCOCC4)c(=O)c3c2C)cc1Cl | ? | . | -13 | ? | -8%
O=C(CCl)N1c2ccccc2OCC1c1ccccc1 (centres undefined) | ? | ? | -62* | ? | 3.2µM*
CC1CCN(C(=O)C2CCN(S(=O)(=O)c3ccc4c(c3)CC(C)N4C(=O)C3CC3)CC2)CC1 (centres undefined) | 9.3µM* | -5% | ? | 0% | -11%
CC1CCN(CCCNC(=O)c2n[nH]c(=O)c3ccccc23)CC1 | 21% | 0% | 58 | 12µM* | 25%
O=CC1=C(N2CCOCC2)/C(=C/c2ccc(Cl)cc2)CC1 | 18% | -7% | -36 | 4% | 22µM*
COc1ccc2c(c1)sc1nc(=O)ccn12 | 42% | 2% | 61 | ? | 4%
SMILES | Pf growth 48h | FBPA Giardia inh | HCMV inh | Pf growth 96h | Sm TGR block
CCNc1ncc2nc(-c3ccc(Cl)cc3)c(=O)n(Cc3cccc(OC)c3)c2n1 | . | 6% | . | . | .
COc1cccc(CNC(=O)CSc2nc(=O)n(Cc3ccncc3)c3c2CCC3)c1 | 10µM* | . | ? | ? | -2%
CCc1nc2ccc(C(=O)Nc3ccc(OC)c(OC)c3)cn2c1N(CCC(C)C)CCN(C)C | . | . | -8 | . | .
C[C@@H]1CN([C@@H](C)CO)C(=O)CCCn2nncc2CO[C@@H]1CN(C)C(=O)Nc1ccnc(N2CCOCC2)c1 | . | . | -8 | . | .
CCCCC(=O)N(C)c1c(C)nc2ccc(C(=O)N(C)CCN(C)C)cn12 | . | . | 2 | . | .
c1cncc(-c2nc(NCC3CCCO3)c3ccccc3n2)c1 (centres undefined) | ? | 14% | . | ? | -10%
Cc1nc2cc(-c3cccc(F)c3)nn2c(C)c1CCC(=O)Nc1ccccc1C(N)=O | . | . | -35 | . | 4%
CCOC(=O)N1CCN(C(=O)Cc2ccc(Cl)cc2)CC1 | 4% | 4% | -18 | -35% | 0%
Fc1ccc(/C=N/NC(=S)Nc2ccc(Cl)cc2Cl)cc1 | -3% | -1% | ? | 2.1µM* | 1%
C/C=C/c1ccc(Oc2nnnn2-c2ccc(C(=O)O)cc2)c(OC)c1 | -14% | 29% | -1 | 0% | 35µM*
O=C(NCC1CCCO1)c1ccc(C(=O)NCC2CCCO2)cc1 (centres undefined) | 43% | 7% | -8 | 0.47µM* | -2%
O=C(c1ccccc1)c1ccc(OCC(O)CN2CCCCC2)cc1 (centres undefined) | ? | -3% | 40 | . | -7%
O=C1CC(/C=C/c2ccncc2)=Nc2ccccc2N1 | 14% | 5% | -99* | ? | ?
Cc1noc2ncnc(Oc3cc(Cl)ccc3Cl)c12 | ? | 0% | -39 | 13µM* | -2%
O=S(=O)(O)CCCS(=O)(=O)O | -9% | . | -5 | 5% | .
Cc1ccc(S(=O)(=O)N2CCC(=O)N(CCOCc3ccc(Cl)cc3)CC2)cc1 | -7% | 3% | -24 | -19% | -2%
O=C(NCc1cccnc1)Nc1ccc(Cl)cc1 | 6% | . | 20 | ? | -6%
CCOc1ccc(OCC)c(-c2c(=O)n(OCc3ccccc3Br)c3ccccc3[n+]2[O-])c1 | ? | 4% | ? | 9.3µM* | -1%
